Screening results deposited in PubChem BioAssay by National Center for Advancing Translational Sciences (NCATS).
The list is not random: actives were taken first. Their share in the collection is about 19%.
DT40 TDP1 no CPT – qHTS for Inhibitors of human tyrosyl-DNA phosphodiesterase 1 (TDP1): qHTS in cells in absence of CPT | Potency, µM (highest dose often 46.2 µM), for inactives: at the top dose activity change, negative = growth inhibition, usual class: inhibitors | 15% of 420,000 active | DT40 Tdp1-/- hTDP1 cells, no CPT, ATP luminescence, 48 h | AID 686978, 2013; note: nearly all actives have a fitted effect of over 55% in size
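Seeded 400 DT40-hTDP1 cells/well (vehicle DMSO, no 20 nM CPT); pinned compounds; ≥48 hr at 37 °C; CellTiter-Glo luminescence as viability measure.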
KB-3-1 tox – kills parental KB-3-1 adenocarcinoma cells | Potency, µM (doses to about 46.1 µM), hits mostly cytotoxic | KB-3-1 viability, CellTiter-Glo ATP luminescence, 72 h | AID 1347075 | 1.4% of 400,000 active; note: nearly all actives have a fitted effect of over 60% in size
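Luminescent ATP read-out (CellTiter-Glo) measures survival of drug-naive KB-3-1 cells after 72 h compound exposure at 37 °C. Titration series was screened from lowest to highest concentration, with DMSO vehicle plates as background controls.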
TDP1 cell CPT – DT40-hTDP1 cell growth loss with CPT; Potency, µM (titrated, usually from 46.2 µM), for the others: top-dose activity change, negative = growth inhibition, most hits filed as inhibitors; chicken DT40 Tdp1-/-;hTDP1 cells + 20 nM CPT, ATP luminescence, 48 h; 12% of 420,000 active; note: nearly all actives have a fitted effect of over 55% in size
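Chicken DT40 Tdp1-/- cells stably complemented with human TDP1 were seeded at 400 cells/well in medium containing 20 nM camptothecin, exposed to pin-transferred compounds, and grown at 37 °C for at least 48 hr. Viability was read as ATP luminescence.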
HT1080 IDH1KD tx – toxicity to HT-1080 IDH1 knockdown cells (counter line). HT-1080 IDH1 knockdown viability, ATP luminescence, 48 h. Potency, µM (series often up to 46.1 µM), without a hit: at the highest dose activity, negative = toxicity, most hits filed as cytotoxic. 2% of 360,000 active;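 note: 0% = DMSO wells and -100% = cell-free medium wells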
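CellTiter-Glo luminescence after 48 h compound exposure at 37 degrees C of IDH1-knockdown HT-1080 cells in 5% FBS RPMI. %Activity scaled between DMSO wells and cell-free media wells, with curves fitted and assigned curve classes.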
HT1080NT lethal – kills 2HG-producing HT-1080-NT fibrosarcoma cells | 1.6% of 360,000 active | HT-1080-NT fibrosarcoma viability, CellTiter-Glo ATP luminescence, 48 h | Potency, µM (doses to about 46.1 µM), for the others: at the top dose activity, negative = less viability, hits mostly cytotoxic;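 note: NT is the 2HG producing partner of a matched IDH1 knockdown line; 0% = DMSO-treated cells and -100% = media-only wells without cells; nearly all actives have a fitted effect of over 55% in size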
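HT-1080-NT fibrosarcoma cells (2HG-overproducing), 750 cells/well in RPMI with 5% FBS, dosed after 2 h and incubated 48 h at 37C. CellTiter-Glo luminescence normalized to DMSO and no-cell wells; concentration-response curves fitted and classed.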
KB-V1 MDR tox – KB-V1 MDR subline cytotoxicity; KB-V1 MDR cells viability, CellTiter-Glo, 72 h; Potency, µM (doses to about 46.1 µM), usual class: cytotoxic; 3.4% of 400,000 active; note: nearly all actives have a fitted effect of over 60% in size
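Readout: CellTiter-Glo luminescence, 10 min after addition. Cells: KB-V1 MDR subline, 72 h at 37 degrees C with compound. Analysis: corrected, normalized data fitted to concentration-effect curves.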
An asterisk follows results filed as active; i = inactive; ? = inconclusive; . = not tested or not shown; [ ] = dose if it differs, or a comment. Calls come from the whole dose curve; as a rule, active = well fitted curve in the direction sought with a large enough effect; inconclusive = small, poorly fitted or top-dose-only effect, or another doubt; inactive = no such curve, though single readings can be large; an effect the other way counts as inactive or inconclusive. Unless noted, % is set by controls: 0 for no effect and ±100 for the full control effect; potency is the fitted concentration of half-maximal effect.

SMILES | DT40 TDP1 no CPT | KB-3-1 tox | TDP1 cell CPT | HT1080 IDH1KD tx | HT1080NT lethal | KB-V1 MDR tox
COc1cccc(NC(=O)CN(C)C(=O)c2ccc(OCc3ccccc3)c(OC)c2)c1 | -4% | i | 3% | 1% | -3% | ?
Cc1nc2ccccc2c(=O)n1-c1ccc(NC(=O)c2ccc([N+](=O)[O-])cc2)cc1 | ? | i | ? | . | . | i
CCOC(=O)c1[nH]c2ccccc2c1NC(=S)Nc1cccc(C)c1 | -16% | i | -17% | -1% | -1% | i
Cc1cc(C)c(C)c(S(=O)(=O)N2CCN(c3ccccn3)CC2)c1C | -5% | i | -23% | 0% | -17% | ?
CCN=C(NCC)SC1CC(=O)N(c2ccccc2)C1=O (configuration not stated) | -1% | i | -3% | -1% | 0% | i
CCN(C(=O)COC(=O)/C=C/c1cccc(Cl)c1)c1c(N)n(Cc2ccccc2)c(=O)[nH]c1=O | ? | i | 23µM* | 2% | 3% | i
COc1cccc(OCc2cc(/C=N/NC(=O)c3ccn[nH]3)ccc2OC)c1 | 26µM* | ? | ? | -18% | -23% | ?
Cc1[nH]n(-c2ccccc2)c(=S)c1C=Nc1ccc([N+](=O)[O-])cc1 | 23µM* | i | 13µM* | ? | ? | i
Cc1nc2scc(C)n2c(=O)c1S(=O)(=O)Nc1ccc(N2CCOCC2)cc1 | ? | i | -9% | -8% | -7% | i
O=C(NC(c1ccc(F)cc1)c1ccc2ccccc2n1)C1CCN(CCOc2ccc(F)cc2)CC1 (configuration not stated) | 8.2µM* | ? | 8.2µM* | 9.2µM* | ? | 18µM*
CCC(C)Nc1nc(N)c([N+](=O)[O-])c(NC2CCCCC2)n1 (configuration not stated) | ? | i | ? | 5% | 3% | i
CC(C)(C)OC(=O)NCCCCCc1cn(CC(=O)NCCCCCCCCCCC(=O)N2CCN(C(=O)OC(C)(C)C)CC2)nn1 | 6.5µM* | i | 5.8µM* | 1% | 20% | i
O=C(NCCOc1ccccc1F)C1CCC(=O)N(CCc2cccc(F)c2)C1 (configuration not stated) | -24% | i | ? | -4% | 0% | i
CCn1c(C)cc(O)c(C(=O)Nc2cccc(Cl)c2)c1=O | 3.7µM* | i | ? | 0% | -1% | i
Fc1ccc(-c2csc3ncnc(N4CCN(Cc5ccccc5)CC4)c23)cc1 | 15µM* | . | 21µM* | 6% | 7% | .
Cc1ccc(C)c2[nH]c(=O)c(CN(CCCN(C)C)C(=O)NCc3ccccc3)cc12 | 23µM* | ? | ? | -13% | -23% | i
CCc1nc2c(OCc3ccc(C(F)(F)F)cc3)cccn2c1N(C)C(=O)C1CC1 | 23µM* | i | 23µM* | -4% | 2% | i
Cc1nc2cccnc2n1-c1cccc(C(=O)NCCc2ccc(S(N)(=O)=O)cc2)c1 | -6% | . | -3% | . | . | .
COc1ccc(NC(=O)CC2Nc3ccccc3NC2=O)cc1 (configuration not stated) | 23µM* | i | ? | . | . | i
